A selection: hits, their analogues and other compounds. The true share with any hit is near 21%.
CHX counter: affects cycloheximide protein synthesis inhibition readout, counter-screen. hit rate 12% among 300,000. max response, %. AID 2314. cell reporter, cycloheximide protein synthesis inhibition counterscreen; in the data active = max response mostly above about 13%, no sharp cut-off; inactive = mostly below about 14%; note: read at 38.3 µM for the half of the compounds with a filed dose
Shiga inhibitor: inhibitors of Shiga toxin in Vero cells; Vero cells, Shiga toxin protein synthesis inhibition reporter; inhibition, % at 38.7 µM; hit rate 9.2% among 290,000; AID 2315; in the data active = inhibition mostly above about 28%, no sharp cut-off; inactive = mostly below about 43%
Pf growth 96h: P. falciparum growth inhibition at 96 hours. P. falciparum luciferase reporter growth, 96 h. Potency, µM (doses to about 28.7 µM), hits mostly inhibitors. hit rate 6.9% among 320,000
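Two-generation exposure (96 h) targets delayed-death phenotype. Reporter parasites carrying integrated firefly luciferase, in red cells at 2% hematocrit and 0.05% parasitemia final, kept at 37 C, 5% CO2; luminescence loss indicates inhibition.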
Pf growth 48h: inhibits P. falciparum growth in the first generation, 48 h; P. falciparum luciferase growth in erythrocytes, 48 h; Potency, µM (top dose mostly 28.7 µM), actives largely listed as inhibitors; hit rate 5.9% among 310,000
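Read-out is firefly luciferase luminescence from an integrated reporter in P. falciparum, so falling signal marks reduced parasite growth. Infected erythrocytes were at 2% hematocrit and 0.1% parasitemia (final) in Albumax-supplemented RPMI 1640.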
HCMV antiviral: human cytomegalovirus inhibition. activity change, negative = inhibition, % at 57.5 µM. hit rate 4.5% among 410,000. HFF cells, HCMV-luciferase reporter, 72 h; active compounds read low; in the data active = activity change below about -60%; inconclusive = no clear call, values can overlap the other calls; inactive = above about -39%
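Two-dose cell screen: HFF monolayers treated with compounds and infected with luciferase-expressing HCMV at 1 PFU/cell, 72 h at 37C, then lysed for luciferase measurement.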
HCV inhibitor: inhibitors of hepatitis C virus infection; Huh7.5.1 HCVcc-Cre infection, luciferase reporter, 44 h; Potency, µM (top dose mostly 41.8 µM), usual class: inhibitors; hit rate 3.4% among 340,000
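Compounds are dispensed onto cells plated 4 h earlier at 1,000 per well, with HCVcc-Cre virus (about 0.5 moi) added next. Following 44 h of culture, luminescent signal is measured for 15 sec after 15 min with substrate at room temperature.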
Of the large screens only hits and unclear results are named; the others gave an inactive call; ! = not active in a repeat. Unless noted, calls come from the whole dose curve; as a rule, active = well fitted inhibition curve with a large enough effect; inconclusive = small, poorly fitted or top-dose-only effect, or another doubt; inactive = no such curve, though single readings can be large or run the other way.

O=C(CSc1nnc2scc(-c3ccccc3)n12)Nc1nsc(-c2ccc(Cl)cc2)n1	HCMV antiviral -73 (no result: CHX counter, Shiga inhibitor, Pf growth 96h, Pf growth 48h)
COc1ccc(C(=O)N/N=C/c2ccc(OC)c(COc3ccccc3)c2)cc1	Pf growth 96h inconclusive, HCV inhibitor inconclusive
Cc1ccc(C2CC(c3cccs3)=NN2C(=O)CSc2nc(=O)n3cc(C)ccc3n2)cc1 (stereo not given)	Pf growth 96h 5.22µM, Pf growth 48h inconclusive, HCV inhibitor inconclusive (no result: CHX counter, Shiga inhibitor)
COc1ccc(C(CC(=O)N2CCOCC2)c2c(OC)cc(OC)c3c(-c4ccccc4)cc(=O)oc23)cc1 (stereo not given)	Pf growth 96h inconclusive, Pf growth 48h 10.4µM, HCMV antiviral inconclusive, HCV inhibitor inconclusive
CC(C)c1ccc(NC(=O)c2cc(S(=O)(=O)N(C)C3CCCCC3)ccc2F)cc1	none (no result: CHX counter, Shiga inhibitor, Pf growth 96h, Pf growth 48h, HCV inhibitor)
CCCCCCC(CC(=O)NCc1cccnc1)CC(=O)NCc1cccnc1	Pf growth 96h inconclusive
COc1ccc(C(=O)Nc2ccccc2-c2nnn(CC(=O)Nc3ccc4c(c3)OCCO4)n2)cc1	HCMV antiviral -62.9
O=C(COc1ccc2c(c1)CCC2)NCc1cccc(Cl)c1	Pf growth 96h inconclusive
COc1cc(/C=N/N2C(=O)c3ccccc3C2=O)ccc1O	CHX counter 20
O=C(C[C@H]1C(=O)N(Cc2ccccc2)C[C@@H]1Cc1ccccc1)Nc1ccccc1	Pf growth 96h 13µM
CC(C)(C)OC(=O)CC[C@@H](C(=O)N1CCN(C(=O)OC(C)(C)C)CC1)n1cc(C(Cc2ccc(O)cc2)NC(=O)OC(C)(C)C)nn1 (stereo not given in full)	Pf growth 96h 4.7µM, Pf growth 48h inconclusive, HCV inhibitor inconclusive
Nc1ncccc1OCc1ccc(Cl)c(Cl)c1	CHX counter 47.1, Shiga inhibitor 56.0
Cc1ccc(CNC(=O)C2CCN(S(=O)(=O)c3ccc(Br)s3)CC2)cc1	none
C/C(=N\NC(=S)NC(C)C)c1cccc([N+](=O)[O-])c1	Pf growth 96h inconclusive
COc1ccc(C(=O)C[n+]2cccc(C)c2C)cc1[N+](=O)[O-]	Pf growth 48h 7.4µM
Cc1cccc(N2CC(C(=O)NC3CCCCCC3)CC2=O)c1C (stereo not given)	none (no result: CHX counter, Shiga inhibitor, Pf growth 96h, Pf growth 48h)
COc1ccc(CNC(=O)C2CCN(C(=O)c3ccc(-c4ccccc4)cc3)CC2)cc1	none
CSc1nnc(-c2sccc2OCc2ccccc2)n1C	none
CCc1nn(CC(=O)N2CCN(Cc3ccc4c(c3)OCO4)CC2)c(=O)c2cc3occc3n12	HCMV antiviral -61, HCV inhibitor inconclusive
CCS(=O)(=O)N1CCC(C(=O)Nc2cc(C)ccc2O)CC1	Pf growth 96h 12µM
COc1cccc(OC)c1C(=O)NNC(=O)c1cccc(COc2ccc3c(c2)CCC3)c1	CHX counter 65, Shiga inhibitor 184, Pf growth 48h 2.3µM, HCV inhibitor inconclusive
O=C(Nc1ccc(-c2ccco2)cc1)C1CCCN(Cc2ccc(CO)o2)C1 (stereo not given)	Pf growth 48h inconclusive, HCV inhibitor inconclusive
O=C(CSc1nnc(-c2ccco2)n1Cc1ccccc1)OC1CCCCC1	CHX counter 24, Shiga inhibitor 84 (no result: Pf growth 96h)
NNC(=S)Nc1ccc(C(F)(F)F)cc1Cl	Pf growth 96h inconclusive, Pf growth 48h inconclusive
CCOC(=O)C1(Cc2cccc(F)c2)CCN(C(=O)COC)CC1	none
Cc1cccc(OCC(=O)NCCNC(=O)c2ccccn2)c1	none
Cc1cc(C(=O)CSc2n[nH]c(N)n2)c(C)n1-c1cccc(F)c1	CHX counter 20, Shiga inhibitor 73, HCV inhibitor inconclusive
CCNc1nc(NCC)n2c(SCC(=O)Nc3ccc(C)c(C)c3)nnc2n1	Pf growth 48h 9.3µM (no result: CHX counter, Shiga inhibitor)
CC(=O)N1CCN(c2ccc(N)cc2)CC1	HCMV antiviral -73.7 (no result: CHX counter, Shiga inhibitor, HCV inhibitor)
CCOC(=O)c1cnc2c(C(=O)OCC)cnn2c1N	none
CCCC(CCC)C(=O)Nc1cccc(-c2nc3cccnc3s2)c1C	none (no result: CHX counter, Shiga inhibitor, Pf growth 96h, Pf growth 48h, HCV inhibitor)
C/C(=C\C(=O)Nc1nccs1)c1ccccc1	CHX counter 57, Shiga inhibitor 116 (no result: HCV inhibitor)
COc1ccc(S(=O)(=O)N2CCOCC2)cc1NC(=O)c1c(C)noc1C	none (no result: CHX counter, Shiga inhibitor, Pf growth 96h, Pf growth 48h, HCV inhibitor)
O=C(Nc1ccc2c(c1)OCCO2)c1ccc(Cl)c([N+](=O)[O-])c1	CHX counter 56, Shiga inhibitor active, HCV inhibitor inconclusive
Cc1ccc(CCNC(=O)C2CC(c3ccccc3[N+](=O)[O-])=NO2)cc1 (stereo not given)	Pf growth 96h inconclusive
CCN(CC)CCN1c2ccccc2Sc2ccccc21	Pf growth 48h inconclusive (no result: HCV inhibitor)
O=C(NC1CCCN(Cc2ccc(Cl)cc2)C1)c1c(F)cccc1F (stereo not given)	Pf growth 96h inconclusive
CCc1nn(CC(=O)NCCc2ccc(OC)cc2OC)c(=O)c2cc3occc3n12	HCMV antiviral -62!, HCV inhibitor inconclusive
CC(=O)c1c(C)[nH]c(C(=O)CSc2nnc(-c3cccs3)n2Cc2ccccc2)c1C	Pf growth 48h 9.3µM, HCV inhibitor 2.8µM (no result: Pf growth 96h)
O=C1CCC/C1=C/Nc1cccc(F)c1	CHX counter 16, Shiga inhibitor 53
CCOc1ccccc1N1CCN(C(=O)NC2CCCCC2)CC1	Pf growth 96h 1.7µM
COc1ccccc1N1CCN(C(=O)Cn2c(=O)nc(-c3ccccc3)c3cc(Cl)ccc32)CC1	none (no result: CHX counter, Shiga inhibitor, Pf growth 96h, Pf growth 48h, HCV inhibitor)
COc1ccccc1S(=O)(=O)N(C)C[C@@H]1Oc2ncc(-c3ccc(C)cc3)cc2C(=O)N([C@H](C)CO)C[C@@H]1C	none (no result: CHX counter, Shiga inhibitor, Pf growth 96h, Pf growth 48h, HCV inhibitor)
COc1cccc(CNC(=O)CNC(=S)N(Cc2ccccc2)Cc2ccccc2F)c1	Pf growth 48h 12µM, HCMV antiviral -66
COCCn1c(C)cc(C(=O)CSc2n[nH]c(N)n2)c1C	CHX counter 13
Cc1cc(NC(=O)NC(=O)c2cccc(OC(F)(F)C(F)F)c2)n[nH]1	CHX counter 27, Shiga inhibitor 69, Pf growth 96h inconclusive
O=C(O)COCC(=O)N1CCc2c([nH]c3ccccc23)C1C(F)(F)F (stereo not given)	none (no result: HCMV antiviral)
Cc1nn(C)c(Cl)c1CN1CCCC(C(=O)Nc2ccc(-c3cscn3)cc2)C1 (stereo not given)	Pf growth 96h inconclusive, Pf growth 48h inconclusive, HCV inhibitor inconclusive
COc1ccc(-c2cc3nc(C)c(CCC(=O)NC(C)c4ccccc4)c(C)n3n2)c(OC)c1 (stereo not given)	none (no result: CHX counter, Shiga inhibitor, Pf growth 96h, Pf growth 48h, HCV inhibitor)
Cc1noc(N)c1C(=O)Nc1ccc(F)c(Cl)c1	Pf growth 48h 2.3µM
O=C(N/N=C/c1ccc2nccnc2c1)c1ccc(Br)cc1	Pf growth 48h inconclusive
Cc1ccc(-c2nnc(SCCC(=O)N3CCOCC3)o2)cc1	CHX counter 32, Pf growth 96h inconclusive, HCMV antiviral -101
CCN(CC)C(=O)CC(c1ccc(F)cc1)c1ccco1 (stereo not given)	Pf growth 48h inconclusive
Cc1ccc(C(C(=O)NC2CCCC2)N(Cc2ccc3c(c2)OCO3)C(=O)c2snc(C(N)=O)c2N)cc1 (stereo not given)	Pf growth 96h 8.3µM, Pf growth 48h 7.4µM
Cc1ccc(N(C(=O)c2csnn2)C(C(=O)NC(C)(C)C)c2ccncc2)cc1 (stereo not given)	none
